# Test results: PubChem BioAssay (EPA / NIEHS)
# Records with an inconclusive call do not appear. Activity calls are given as the source filed them. Rule for the calls, unless noted: active = hit-call score of the fitted dose curve at least 0.9, where 1 is the maximum; inactive = score below 0.9.
# What was measured:
# DIO1 (gene 1733) = assay: CCTE_GLTED_hDIO1: CCTE's human Deiodinase 1 (DIO1) Inhibition Assay, Great Lakes Toxicology and Ecology Division (GLTED) Lab (AID 2283987; active = hit-call score of the fitted dose curve at least 0.9, where 1 is the maximum;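 note: isolated human DIO1 enzyme in a cell-free setup rather than cells; enzyme activity read as free iodide liberated from substrate via Sandell-Kolthoff colorimetry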)
# Method: CCTE_GLTED_hDIO1 is a cell-free, single-readout assay designed to test the inhibitory activity of chemicals toward human iodothyronine Deiodinase type 1 (DIO1) enzyme. Enzyme is incubated in presence of test chemical for 3 hours during which uninhibited enzyme liberates free iodide from substrate. Free iodide is measured in a second step using the Sandell-Kolthoff method.CCTE_GLTED_hDIO1 is the assay component measured from the CCTE_GLTED_hDIO1 assay. It is designed to make measurements of enzyme activity, a form of enzyme reporter, as detected with absorbance signals by spectrophotometry.Data from the assay component CCTE_GLTED_hDIO1 was analyzed into 1 assay endpoint. This assay endpoint, CCTE_GLTED_hDIO1, was analyzed in the positive analysis fitting direction relative to DMSO as the negative control and baseline of activity. Using a type of enzyme reporter, loss-of-signal activity can be used to understand changes in the enzymatic activity as they relate to the gene DIO1. Furthermore, this assay endpoint can be referred to as a primary readout, because the performed assay has only produced 1 assay endpoint. To generalize the intended target to other relatable targets, this assay endpoint is annotated to the 'deiodinase' intended target family, where the subfamily is 'deiodinase Type 1'.
# […] assay, developed at Great Lakes Toxicology and Ecology Division (GLTED) within the EPA's Center for Computational Toxicology and Exposure (CCTE), is designed to test the chemicals' ability to inhibit DIO1. Assay is based on iodide release measured by the Sandell-Kolthoff method and is run in 96-well plate format with assay plates run in triplicate (n=3). The method used for the deiodinase assay was largely based on Renko et al. (2012, 2015). These works describe the utilization of the SK reaction to measure deiodinase-liberated iodide in a 96-well-plate format. The SK reaction is based on the reduction of the yellow-colored cerium IV to the non-colored cerium III by arsenic, with the rate of this reaction increased in the presence of iodide in a concentration-dependent manner (Sandell and Kolthoff, 1937). Iodinated test chemicals can interfere as competitive inhibitors, or if the stock chemical has contaminating free-iodide present. Other chemicals, e.g.: nitrite, iron, and thiocyanate can interfere with the Sandell-Kolthoff reaction (see Sandell and Kolthoff, 1937).
# [1] = target: Nucleoli Translocation, AR (gene 367) (UniProt P10275); assay: UPITT_HCI_U2OS_AR_TIF2_Nucleoli_Antagonist: University of Pittsburgh U2OS Androgen Receptor-Transcriptional Intermediary Factor 2 (AR-TIF2) Antagonism High Content Imaging Assay for Nucleoli Translocation (AID 2283997; active = hit-call score of the fitted dose curve at least 0.9, where 1 is the maximum)
# Sequence of Nucleoli Translocation, AR (gene 367) (P10275 whole entry, looked up): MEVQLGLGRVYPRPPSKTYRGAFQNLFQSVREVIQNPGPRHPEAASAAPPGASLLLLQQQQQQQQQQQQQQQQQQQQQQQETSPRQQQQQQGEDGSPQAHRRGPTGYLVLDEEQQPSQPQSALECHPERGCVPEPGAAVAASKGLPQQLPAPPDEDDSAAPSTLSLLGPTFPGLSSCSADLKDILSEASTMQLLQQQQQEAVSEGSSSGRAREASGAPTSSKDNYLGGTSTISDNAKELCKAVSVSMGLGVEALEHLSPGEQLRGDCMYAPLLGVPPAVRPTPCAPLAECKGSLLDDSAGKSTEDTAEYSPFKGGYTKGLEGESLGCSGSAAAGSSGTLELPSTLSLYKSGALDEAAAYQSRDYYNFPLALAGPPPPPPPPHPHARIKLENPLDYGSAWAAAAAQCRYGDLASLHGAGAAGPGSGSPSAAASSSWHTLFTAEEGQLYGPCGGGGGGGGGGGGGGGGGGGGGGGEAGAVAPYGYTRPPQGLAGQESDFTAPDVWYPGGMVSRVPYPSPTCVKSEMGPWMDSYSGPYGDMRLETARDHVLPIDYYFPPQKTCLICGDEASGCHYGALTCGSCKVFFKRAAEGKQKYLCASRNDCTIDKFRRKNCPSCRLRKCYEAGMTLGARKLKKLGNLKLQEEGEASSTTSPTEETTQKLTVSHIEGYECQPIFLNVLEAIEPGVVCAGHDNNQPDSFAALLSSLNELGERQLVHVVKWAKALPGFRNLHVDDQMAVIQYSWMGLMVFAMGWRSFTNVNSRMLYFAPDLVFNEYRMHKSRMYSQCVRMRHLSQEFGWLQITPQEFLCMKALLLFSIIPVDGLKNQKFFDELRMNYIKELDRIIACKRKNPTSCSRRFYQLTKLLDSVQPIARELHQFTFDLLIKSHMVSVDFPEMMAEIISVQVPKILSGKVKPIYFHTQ
# Procedure, shortened: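 U2OS cells expressing RFP-tagged human AR and GFP-tagged TIF2 were imaged by high-content fluorescence microscopy for red AR signal in the nucleolar region. Compounds were screened at 20 uM final (0.2% DMSO), with activity fitted relative to DHT as baseline.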
# [2] = target: Ratio of Nucleoli Translocation and Cytoplasm, AR (gene 367) (UniProt P10275); assay: UPITT_HCI_U2OS_AR_TIF2_Nucleoli_Cytoplasm_Ratio_Antagonist: University of Pittsburgh U2OS Androgen Receptor-Transcriptional Intermediary Factor 2 (AR-TIF2) Antagonism High Content Imaging Assay for Ratio of Nucleoli Translocation and Cytoplasm (AID 2283999; active = hit-call score of the fitted dose curve at least 0.9, where 1 is the maximum;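 note: antagonists lower the DHT-driven ratio of nucleolar to cytoplasmic red signal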)
# Sequence of Ratio of Nucleoli Translocation and Cytoplasm, AR (gene 367) (P10275 whole entry, looked up, the tested form may be a part): as the sequence (P10275 whole entry, looked up) above
# Procedure, shortened: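 Human osteosarcoma U2OS line, AR fused to RFP, coactivator TIF2 fused to GFP. Cpds 20 uM final, 0.2% DMSO (screen); 0.195–50 uM final, 0.5% DMSO (CRC). Endpoint: nucleoli/cytoplasm red signal ratio, DHT as baseline, loss-of-signal antagonist mode.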
# [3] = target: Ratio of Nucleoli Translocation and Cytoplasm, AR (gene 367) (UniProt P10275); assay: UPITT_HCI_U2OS_AR_TIF2_Nucleoli_Cytoplasm_Ratio_Agonist: University of Pittsburgh U2OS Androgen Receptor-Transcriptional Intermediary Factor 2 (AR-TIF2) Agonism High Content Imaging Assay for Ratio of Nucleoli Translocation and Cytoplasm (AID 2284000; active = hit-call score of the fitted dose curve at least 0.9, where 1 is the maximum;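 note: hits raise the red nucleolar to cytoplasm ratio above vehicle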)
# Procedure, shortened: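 U2OS cells expressing RFP-tagged human AR and GFP-tagged TIF2 were imaged by high-content fluorescence microscopy. The endpoint is the ratio of nucleolar to cytoplasmic red fluorescence, fitted for gain of signal relative to DMSO. Concentration-response spanned 0.195 to 50 uM final (0.5% DMSO).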
# [4] = CCTE_Simmons_MITO_basal_resp_rate: CCTE's HepG2 Seahorse XF Respirometric Screening Assay at Basal Respiratory State, Simmons Lab (AID 2284001); details: actives raise or lower the signal
# Procedure, shortened: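 HepG2 cells were given test chemicals at 7 concentrations, 125 nM to 100 uM final, and oxygen consumption rate was read every 6 min (3 min mix, 3 min measure) over 72 min. Basal-phase OCR was fitted bidirectionally against DMSO.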
# [5] = CCTE_Simmons_MITO_max_resp_rate: CCTE's HepG2 Seahorse XF Respirometric Screening Assay at Maximal Respiratory State [uncoupled], Simmons Lab (AID 2284002); details: actives raise or lower the signal
# Procedure, shortened: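 Read-out is oxygen consumption rate at maximal respiration, taken after FCCP uncoupling of compound-treated HepG2 cells. Seven final concentrations from 125 nM to 100 uM were tested, each in three biological replicates.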
# [6] = CCTE_Harrill_HTTr_Apoptosis_DMEM_12hr: (Pilot) CCTE's 12-hour Apoptosis Assessment for the High-Throughput Transcriptomics (HTTr) Platform, in MCF-7 cells cultured in DMEM + 10% fetal bovine serum, Harrill Lab (AID 2283982)
# Procedure, shortened: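 MCF-7 cells in DMEM + 10% FBS, exposed 12 h to an eight-point dilution series; caspase-3/7 activation imaged with CellEvent Green. Bidirectional fit versus DMSO.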
# [7] = CCTE_Harrill_HTTr_Apoptosis_DMEM_24hr: (Pilot) CCTE's 24-hour Apoptosis Assessment for the High-Throughput Transcriptomics (HTTr) Platform, in MCF-7 cells cultured in DMEM + 10% fetal bovine serum, Harrill Lab (AID 2283983)
# Procedure, shortened: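 MCF-7 cells in DMEM + 10% FBS, eight-point dilution series, 24 h exposure. Caspase-3/7 activation imaged by high-content imaging with CellEvent Caspase 3/7 Green. Bidirectional curve fitting against DMSO baseline.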
# [8] = CCTE_Harrill_HTTr_Apoptosis_PRF_DMEM_6hr: (Pilot) CCTE's 6-hour Apoptosis Assessment for the High-Throughput Transcriptomics (HTTr) Platform, in MCF-7 cells cultured phenol red-free DMEM + 10% charcoal-stripped fetal bovine serum, Harrill Lab (AID 2283984)
# Description: This is a cell-based assay that evaluates apoptosis using high content imaging to evaluate activation of caspase-3/7 using the CellEvent Caspase 3/7 Green detection reagent in 384-well format.One of seven assay components measured from the CCTE_Harrill_HTTr_Apoptosis assay. This was part of a pilot experiment. This is a cell-based assay that evaluates apoptosis in MCF-7 cells cultured in phenol red-free DMEM + 10% charcoal-stripped fetal bovine serum. High content imaging is used to evaluate activation of caspase-3/7 using the CellEvent Caspase 3/7 Green detection reagent. Measurements are taken at 6 hours after chemical dosing in 384-well format.The assay component endpoint CCTE_Harrill_HTTr_Apoptosis_PRF_DMEM_6hr was analyzed with bidirectional fitting relation to DMSO as the negative control and baseline of activity. Using a type of viability reporter, gain-of-signal activity can be used to evaluate activation of caspase-3/7 using the CellEvent Caspase 3/7 Green detection reagent to understand changes in apoptosis. To generalize the intended target to other relatable targets, this assay endpoint is annotated to cell cycle, where the subfamily is apoptosis.
# Chemicals were tested in MCF7 cells in an eight point dilution series with a six hour exposure duration.
# [9] = CCTE_Harrill_HTTr_Apoptosis_PRF_DMEM_24hr: (Pilot) CCTE's 24-hour Apoptosis Assessment for the High-Throughput Transcriptomics (HTTr) Platform, in MCF-7 cells cultured in phenol red-free DMEM + 10% charcoal-stripped fetal bovine serum, Harrill Lab (AID 2283986)
# Procedure, shortened: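 MCF-7 cells in phenol red-free DMEM with 10% charcoal-stripped FBS, exposed 24 h across an eight-point dilution series. Caspase-3/7 activation imaged with CellEvent Green by high content imaging; bidirectional fitting against DMSO.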
compound,measurement,setting,value
CCCCCCc1ccc(O)cc1O,AC50,DIO1 (gene 1733),128 µM (active)
same,AC50,[1],14.4 µM (active)
same,outcome,[2],inactive
same,AC50,[3],14.8 µM (active)
same,AC50,[4],20.4 µM (active)
same,AC50,[5],41.4 µM (active)
Nc1cccc(N)c1,outcome,[4],inactive
same,outcome,[5],inactive
CCOc1cccc(-n2cc(C(=O)N3CCN(c4cc(C(=O)O)c5ccccc5c4)CC3)nc2-c2ccc(C)cc2)c1,AC50,DIO1 (gene 1733),151 µM (active)
same,AC50,[1],78.4 µM (active)
same,outcome,[2],inactive
same,outcome,[3],inactive
same,outcome,[4],inactive
same,outcome,[5],inactive
O=C(CCCCCCCCc1cccnc1)N1CCC(C=C(c2ccccc2)c2ccccc2)CC1,outcome,[1],inactive
same,outcome,[2],inactive
same,outcome,[4],inactive
same,outcome,[5],inactive
Cc1ccc(N)cc1O,AC50,[1],37 µM (active)
same,outcome,[2],inactive
same,outcome,[3],inactive
same,AC50,[4],50 µM (active)
same,AC50,[5],60.5 µM (active)
C=CCCCCCCCCC(=O)O,AC50,[4],35.1 µM (active)
same,outcome,[5],inactive
Cc1[nH]cnc1C[C@H]1CCc2c(C)c3ccccc3n2C1=O,AC50,[4],30.5 µM (active)
same,outcome,[5],inactive
CCCN(C1CCN(C(=O)C2CCNCC2)CC1)[C@@H]1CCc2ccc(OC)cc2C1,outcome,[1],inactive
same,outcome,[2],inactive
CCn1nc(Cc2ccccc2)cc1C1CCN(C[C@H]2C[C@H](N(C)[C@@H](C(=O)O)C(C)C)C[C@@H]2c2cccc(F)c2)CC1,AC50,[4],27.8 µM (active)
same,outcome,[5],inactive
Oc1ccc2c(c1)-c1ccccc1C2,AC50,[1],12 µM (active)
same,AC50,[2],7.43 µM (active)
same,outcome,[3],inactive
Cc1c(-c2cccnc2)c2ccccc2n1CCCCC(=O)O,AC50,[4],26.7 µM (active)
same,outcome,[5],inactive
CC(C)=CCCC(C)=CC=O,outcome,[4],inactive
same,outcome,[5],inactive
O=C(O)c1cc(N=Nc2ccc(S(=O)(=O)Nc3ccccn3)cc2)ccc1O,AC50,DIO1 (gene 1733),27.3 µM (active)
CC(C)CC(C)(O)C#CC(C)(O)CC(C)C (stereo unspecified),AC50,[4],50 µM (active)
same,AC50,[5],37.8 µM (active)
Cc1ccc(O)cc1,outcome,[3],inactive
CCC(C)(C)C(=O)O[C@H]1C[C@@H](C)C=C2C=C[C@H](C)[C@H](CC[C@@H]3C[C@@H](O)CC(=O)O3)[C@H]21,outcome,[6],inactive
same,outcome,[7],inactive
same,outcome,[8],inactive
same,outcome,[9],inactive
same,AC50,DIO1 (gene 1733),49 µM (active)
Fc1ccccc1[C@@H](F)COC1CCC(Nc2ncnc3[nH]ncc23)CC1 (stereo partly specified),AC50,[1],18.3 µM (active)
same,outcome,[2],inactive
same,AC50,[4],14.1 µM (active)
same,AC50,[5],13.8 µM (active)
COc1ccc2sc(C(=O)Nc3nnn[nH]3)c(OC(C)C)c2c1,outcome,[4],inactive
same,outcome,[5],inactive
CC(C)=CCCC(C)CCO (stereo unspecified),outcome,[1],inactive
same,outcome,[2],inactive
same,outcome,[3],inactive
C1N2CN3CN1CN(C2)C3,outcome,[3],inactive
CN(C)c1ccc(N=NS(=O)(=O)O)cc1,outcome,[1],inactive
same,outcome,[2],inactive
same,outcome,[3],inactive
O=C(OC[C@H]1O[C@@H](OC(=O)c2cc(O)c(O)c(OC(=O)c3cc(O)c(O)c(O)c3)c2)[C@H](OC(=O)c2cc(O)c(O)c(OC(=O)c3cc(O)c(O)c(O)c3)c2)[C@@H](OC(=O)c2cc(O)c(O)c(OC(=O)c3cc(O)c(O)c(O)c3)c2)[C@@H]1OC(=O)c1cc(O)c(O)c(OC(=O)c2cc(O)c(O)c(O)c2)c1)c1cc(O)c(O)c(OC(=O)c2cc(O)c(O)c(O)c2)c1,AC50,DIO1 (gene 1733),17.7 µM (active)
COc1ccc(/C=C/S(=O)(=O)NC(=O)c2ccc(C)cc2Cl)cc1,AC50,[4],24.6 µM (active)
same,AC50,[5],15.2 µM (active)
CCNc1ccccc1,outcome,[1],inactive
same,outcome,[2],inactive
same,outcome,[3],inactive
O=C(O)c1cccc(N(Cc2cccnc2)c2ccc(OC(F)F)c(OC(F)F)c2)c1,AC50,[1],22.1 µM (active)
same,outcome,[2],inactive
same,outcome,[3],inactive
same,AC50,[4],1.03 µM (active)
same,outcome,[5],inactive
O=c1[nH]c2ccc(S(=O)CCN3CCC(Cc4ccc(F)cc4)CC3)cc2o1 (stereo unspecified),AC50,[4],49.7 µM (active)
same,AC50,[5],35.5 µM (active)
CCOC(=O)c1ccc(C2CCC(NC[C@H](O)COc3ccc(O)c(NS(C)(=O)=O)c3)CC2)cc1 (stereo partly specified),AC50,DIO1 (gene 1733),95 µM (active)
same,outcome,[4],inactive
same,outcome,[5],inactive
Nc1nc2ncc(CNc3ccc(C(=O)N[C@@H](CCC(=O)O)C(=O)O)cc3)nc2c(=O)[nH]1,outcome,[1],inactive
same,outcome,[3],inactive
CC(C)=CCC/C(C)=C/CO,AC50,[4],45.7 µM (active)
same,outcome,[5],inactive
CC[C@H](C)C(=O)O[C@H]1C[C@@H](C)C=C2C=C[C@H](C)[C@H](CC[C@@H]3C[C@@H](O)CC(=O)O3)[C@H]21,outcome,[6],inactive
same,outcome,[7],inactive
same,outcome,[8],inactive
same,outcome,[9],inactive
same,AC50,DIO1 (gene 1733),48.1 µM (active)
CC(C)c1cccc(C(C)C)c1N1C(=O)c2ccc(O)cc2C1=O,AC50,[4],20 µM (active)
same,AC50,[5],20.3 µM (active)
Cn1c(=O)cc(Oc2ccc(F)cc2F)c2cnc(NCC(C)(C)O)nc21,outcome,[4],inactive
same,outcome,[5],inactive
CCOC(=O)COc1ccc2c(c1)CC(NCC(O)c1cccc(Cl)c1)CC2 (stereo unspecified),AC50,[4],32.9 µM (active)
same,AC50,[5],62.7 µM (active)
